# Pf Dd2 inh = P. falciparum Dd2 growth inhibitors, primary screen, SYBR Green fluorescence, single dose replicates; 72 h; stronger effect = lower value; activity change, % at 10 µM; 2.3% of 94,000 active; in the data active means activity change below about -80%; inconclusive means no clear call, values can overlap the other calls
# C diff growth = C. difficile growth inhibitors, primary screen, HTS. Clostridium difficile clinical isolate growth, OD600, 24 h; stronger effect = lower value. growth activity, negative = inhibition, % at 16 µg/mL (by protocol). 0.25% of 86,000 active;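 active means mean growth activity at or below -80% and every replicate also at or below -80%; inconclusive means mean at or below -80% but some replicate above -80%; inactive means mean growth activity above -80%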;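 further: 0% = DMSO wells and -100% = levofloxacin 16 µg/mL wells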
# T cruzi growth-1 = T. cruzi intracellular proliferation inhibitors, primary screen, cell-based, beta-gal Tulahuen parasites, NIH3T3 host, luminescence; T. cruzi beta-gal in NIH3T3, GalScreen luminescence, 90 h; inhibition, % at 8.34 µM; 5.9% of 77,000 active; AID 624255, 2012;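 active means mean inhibition above about 93%, with at least 55% of replicates each passing it, limit read from the data, passing the limit was not always enough; inconclusive means only one of those two conditions holds; inactive means neither condition holds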
# T cruzi growth-2 = T. cruzi intracellular proliferation inhibitors, confirmation, cell-based, NIH3T3 host, beta-gal parasite, luminescence, cherry-pick; T. cruzi beta-gal in NIH3T3, GalScreen luminescence, 90 h; 72% of 5,600 active; shares compounds with T cruzi growth-1; inhibition, % at 8.35 µM;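 active means mean replicate inhibition above about 95% and at least 55% of replicates individually reaching it, limit read from the data; inconclusive means only one of the two criteria is met; inactive means neither criterion is met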
# T cruzi growth-3 = inhibitors of intracellular T. cruzi replication, confirmation, NIH3T3 host cells, beta-gal parasites, cherry-pick, set 2; shares compounds with T cruzi growth-1; T. cruzi beta-gal in NIH3T3, GalScreen luminescence, 90 h; inhibition, % at 2.09 µM; 21% of 5,600 active; AID 651740, 2012;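 active means mean inhibition above about 95%, with at least 55% of replicates also reaching it, limit read from the data; inconclusive means meets just one of the two conditions; inactive means meets neither condition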;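 further: plate controls were neutral control median for no effect and positive control median for full effect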
# NIH3T3 tox = cytotoxicity in mouse NIH/3T3 fibroblasts, confirmation, cytotoxicity control for T. cruzi proliferation inhibitor project, cell-based, cherry-pick, single point; shares compounds with T cruzi growth-1; NIH/3T3 viability, CellTiter-Glo ATP luminescence, 90 h; 14% of 5,600 active; cytotoxicity (signal decrease), % at 8.35 µM;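 active means mean signal decrease across replicates above about 35% based on untreated-well scatter, with enough replicates individually passing, limit read from the data; inconclusive means no rule stated though some were filed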;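 further: 0% = median of neutral control wells and 100% = median of positive control wells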
# NIH3T3 tox 2 = NIH/3T3 fibroblast cytotoxicity, confirmation, cytotoxicity control, cell-based, cherry-pick, single point, set 2; shares compounds with T cruzi growth-1; NIH/3T3 viability, CellTiter-Glo ATP luminescence, 90 h; inhibition, % at 24.9 µM; 56% of 5,600 active; AID 651744, 2012;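 active means mean loss of cell viability signal at or above a set limit, and enough replicates individually reaching it; inconclusive means meets only the mean limit or only the replicate share; inactive means meets neither condition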;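 further: 0% = median of neutral control wells and 100% = median of positive control wells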
# * hit, by the source's call; ? = inconclusive; / = not tested or not shown; ! = not active in a repeat. Hits are enriched below; roughly 6.8% of the tested compounds scored in any of these assays.
SMILES,Pf Dd2 inh,C diff growth,T cruzi growth-1,T cruzi growth-2,T cruzi growth-3,NIH3T3 tox,NIH3T3 tox 2
CN(C)CC#Cc1cccc(-c2nc(C(=O)NCc3ccc4c(c3)OCO4)cc3c2[C@@H](CCO)N(S(=O)C(C)(C)C)C3)c1 (stereo partly specified),/,3,112*,110*,108*,6,21
C[C@@H]1CN([C@@H](C)CO)C(=O)c2cc(NC(=O)Nc3ccc4c(c3)OCO4)ccc2O[C@@H](C)CCCCO[C@@H]1CN(C)C(=O)NC1CCCCC1,-12,4,3,/,/,/,/
COc1ccc(S(=O)(=O)N(C)C[C@H]2OCCCC[C@H](C)Oc3ccc(N(C)C)cc3C(=O)N([C@H](C)CO)C[C@@H]2C)cc1,-88*,2,102*!,51,21,-25,-14
CCCc1cn(CC[C@@H]2CC[C@H](NS(=O)(=O)c3ccc(-c4ccccc4)cc3)[C@@H](CO)O2)nn1,-76,-14,-2,/,/,/,/
COCC#Cc1ccc(CC[C@H]2O[C@H]3CC[C@H](CO)O[C@H]3C[C@@H]2n2cc(C(C)(C)O)nn2)cc1,-30,-1,/,/,/,/,/
COc1ccccc1-c1ccc2c(c1)O[C@H](CN(C)S(=O)(=O)c1ccccc1)[C@@H](C)CN([C@H](C)CO)S2(=O)=O,-65,5,86,/,/,/,/
Cc1cccc(-c2ccc([C@H]3[C@H]4CN(Cc5ccncc5)CCCCN4[C@H]3CO)cc2)c1,-32,2,39,/,/,/,/
Cc1ccc(S(=O)(=O)N(C)C[C@@H]2OCCCC[C@@H](C)Oc3ccc(NS(=O)(=O)c4cccs4)cc3C(=O)N([C@@H](C)CO)C[C@@H]2C)cc1,-74,/,103*,104*,70,12,-2
C[C@@H]1CN([C@@H](C)CO)C(=O)c2cc(NS(=O)(=O)c3ccc(Cl)cc3)ccc2O[C@H]1CN(C)Cc1ccc(Oc2ccccc2)cc1,14,30,72,/,/,/,/
COc1ccccc1CN(C)C[C@@H]1OCc2cn(nn2)CCCC(=O)N([C@H](C)CO)C[C@@H]1C,-6,/,27,/,/,/,/
CN(C)CC(=O)N[C@H]1CC[C@@H](CCNS(=O)(=O)c2ccccc2)O[C@@H]1CO,12,6,/,/,/,/,/
C[C@@H]1CCCCO[C@@H](CN(C)S(=O)(=O)c2cccs2)[C@H](C)CN([C@@H](C)CO)C(=O)c2cc(NC(=O)c3ccccc3)ccc2O1,-57,4,72,/,/,/,/
C[C@@H]1CN([C@@H](C)CO)C(=O)c2cc(N(C)C)ccc2O[C@H]1CN(C)C(=O)Nc1ccccc1,21,-2,/,/,/,/,/
C[C@H](CO)N1C[C@H](C)[C@H](CN(C)C(=O)C2CCCCC2)OCCCC[C@H](C)Oc2ccc(NC(=O)Nc3ccc(F)cc3)cc2C1=O,15,-3,83,/,/,/,/
COCC(=O)Nc1ccc2c(c1)OC[C@@H](C)N(CC1CC1)C[C@@H](C)[C@H](OC)CN(C)C2=O,15,/,11,/,/,/,/
C[C@H]1CCCCO[C@H](CN(C)C(=O)C2CCCCC2)[C@@H](C)CN([C@@H](C)CO)C(=O)c2cc(NC(=O)Nc3ccc(C(F)(F)F)cc3)ccc2O1,?,-6,121*,96*,111*,-4,31*
CN1C(=O)c2cc(NC(=O)Cc3ccccc3)ccc2OC[C@@H]2O[C@H](CC(=O)O)CC[C@@H]21,5,-8,25,/,/,/,/
CC(C)CC#Cc1ccc2c(c1)O[C@H](CN(C)C(=O)C1CCCCC1)[C@@H](C)CN([C@@H](C)CO)S2(=O)=O,-39,15,112*,100*,116*,10,104*
COc1ccccc1C#Cc1ccc2c(c1)O[C@@H](CN(C)C)[C@@H](C)CN([C@H](C)CO)S2(=O)=O,-5,-2,/,/,/,/,/
C[C@H](CO)N1C[C@H](C)[C@@H](CN(C)C(=O)NC2CCCC2)Oc2ncc(C#CC3CCCCC3)cc2C1=O,-62,11,95,/,/,/,/
C[C@H]1CN([C@@H](C)CO)C(=O)Cc2cc(N(C)C)ccc2O[C@@H]1CN(C)Cc1ccc(Oc2ccccc2)cc1,-10,2,115*,104*,48,-10,77*

# Bioassay records as filed in PubChem BioAssay.
